# Measured values as given in PubChem BioAssay (NCI).
# The panel holds about 79,000 compounds, 15% with a hit somewhere; the sample as a whole holds those more often. Active and inactive are the calls of the source. Cut-off read from the data, not from the text of the source: active = growth inhibition above about 70%; inactive = the rest.
# Assay: NCI Yeast Anticancer Drug Screen. Data for the mec2-1 strain (AID 157)
# Conditions: S. cerevisiae mec2-1 strain, at 50.0 µM, active compounds read high
# Method in brief: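 Each compound was tested on mec2-1 yeast, a strain altered in DNA damage repair or cell cycle control. Growth inhibition is reported relative to vehicle.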
row,SMILES,growth inhibition
1,Nc1ccccc1C(=O)Oc1ccccn1,8.9% (inactive)
2,COc1ccc2c(c1O)-c1cc(O)cc3c1C(C2)NCC3 (stereo not drawn),21.8% (inactive)
3,CN1CCCC(OC(=O)C(c2ccccc2)C2(O)CCCC2)C1 (stereo not drawn),-9.55% (inactive)
4,NC(=O)c1ccc(NN=O)nc1,0.9% (inactive)
5,CC(=O)[O-].[Ni].c1ccc(/C(=N\Nc2ccccn2)c2ccccn2)cc1,3.15% (inactive)
6,[N-]=[N+]=CC(=O)OCC(N)C(=O)O (stereo not drawn),-12.8% (inactive)
7,CCN1C2CCC1CC(=O)C2,5.9% (inactive)
8,C[CH2][Sn]([CH2]C)([O]C(=O)c1ccc(F)cc1)[O]C(=O)c1ccc(F)cc1,17.7% (inactive)
9,CCCN=Cc1ccccc1O.CCCN=Cc1ccccc1O.[Ni],9.4% (inactive)
10,C#CCOC(C(=O)OC1CCN(C)CC1)(c1ccccc1)c1ccccc1,-11.8% (inactive)
11,CCOC(CNC(=O)c1ccc(S(=O)(=O)F)cc1)OCC,27.6% (inactive)
12,NS(=O)(=O)c1ccc([As]=O)cc1 (stereo not drawn),-8.25% (inactive)
13,CSCCC(N)P(C)(=O)O (stereo not drawn),-37.5% (inactive)
14,NC1(O)C(=O)NC(=O)NC1=O,-30% (inactive)
15,COc1cc(C2CNCc3cc(OC)c(O)cc32)ccc1O (stereo not drawn),-7.1% (inactive)
16,O=[N+]([O-])c1cc(/C=N\NC(=S)NC2CN3CCC2CC3)ccc1Cl (stereo not drawn),-24.1% (inactive)
17,NC(=NC(c1ccccc1)c1ccccc1)N[N+](=O)[O-],5.3% (inactive)
18,COc1ccc(NC(=O)C(=O)C(CC2C(=O)NC(=S)NC2=O)C(=O)c2ccc3ccccc3c2)c([N+](=O)[O-])c1 (stereo not drawn),1.35% (inactive)
